Rows were chosen to be rich in hits. Some 10% of all compounds tested hit in one or more screens of this group.
Luciferase inh = Firefly luciferase inhibition profiling of diverse chemical library using quantitative high-throughput screening. Luciferin 4-monooxygenase (Photinus pyralis), P08659. purified P. pyralis luciferase, luminescence, biochemical. Potency, µM (highest dose often 115 µM), most hits filed as inhibitors. hit rate 2.5% among 76,000. AID 1347043, 2019; further: nearly all actives have a fitted effect of over 65% in size
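Luminescence read by CCD imager after adding enzyme (10nM final) to wells holding compound, titrated in qHTS. Substrates 10uM each D-luciferin and ATP; buffer 50mM Tris acetate pH 7.5, 10mM Mg acetate, Tween-20, BSA.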
GPT2 inhibitor = Primary qHTS assay for inhibitors of Glutamate pyruvate transaminase 2 (GPT2) | Alanine aminotransferase 2 (Homo sapiens), Q8TD30 | Recombinant GPT2, coupled pyruvate oxidase/HRP Amplex Red fluorescence | Potency, µM (titrated, usually from 57.7 µM), most hits filed as inhibitors | hit rate 0.25% among 100,000; further: nearly all actives have a fitted effect of over 60% in size
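Fluorescence of coupled pyruvate oxidase/HRP/Amplex Red system (50uM Amplex, 30 min, dark) reports pyruvate formed by GPT2. Enzyme reaction: 10ng/uL GPT2, 2mM L-alanine, 250uM a-KG, 30 min room temperature, pH 7.5; 50uM AOA control.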
NPR1 antag = Natriuretic polypeptide receptor (hNpr1) antagonism - Primary qHTS | Atrial natriuretic peptide receptor 1 (Homo sapiens), P16066 | HEK293 hNpr1 GloSensor cGMP, ANP-stimulated luminescence | Potency, µM (highest dose often 46.3 µM), most hits filed as inhibitors | hit rate 1.6% among 76,000; calls by dose curve; further: nearly all actives have a fitted effect of over 60% in size
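Compound pre-incubated 30 min at room temperature on GloSensor-loaded HEK293 cells stably carrying hNpr1 and the pGS-40F cGMP biosensor. Stimulation uses hNppA at 0.1 nM final; luminescence is taken at baseline and 20 min post-agonist.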
HEK293 tox = Cytotoxic Profiling in HEK 293 Cell Line of Diverse Libraries Using Quantitative High-Throughput Screening; HEK 293 viability, ATP luminescence (CellTiter-Glo), 48-72 h; Potency, µM (series often up to 115 µM), most hits filed as inhibitors; hit rate 6.6% among 94,000; AID 1345083, 2018; further: nearly all actives have a fitted effect of over 60% in size
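HEK 293 seeded at 250 cells/well receive compound via pintool. After 48 or 72 hr at 37 degree Celsius, 5% CO2 and 95% humidity, CellTiter-Glo is dispensed and luminescence read following 10 min at room temperature.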
NIH3T3 tox = Cytotoxic Profiling in NIH 3T3 Cell Line of Diverse Libraries Using Quantitative High-Throughput Screening; Potency, µM (top dose mostly 96.7 µM), usual class: inhibitors; hit rate 4.3% among 94,000; NIH 3T3 viability, CellTiter-Glo ATP luminescence, 48-72 h; AID 1345082, 2018; further: nearly all actives have a fitted effect of over 55% in size
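Cytotoxicity was measured by CellTiter-Glo ATP luminescence after 48 or 72 h compound exposure at 37 °C. Mouse NIH 3T3 fibroblasts were seeded at 400 cells/well and dosed by 23 nL pin transfer.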
NPR1 antag cnf = Natriuretic polypeptide receptor (hNpr1) antagonism - Confirmation. shares compounds with NPR1 antag. HEK293 hNpr1 cGMP GloSensor luminescence, ANP-stimulated. Potency, µM (series often up to 57.6 µM), actives largely listed as inhibitors. hit rate 76% among 1,400. AID 1347044, 2019; calls by dose curve; further: nearly all actives have a fitted effect of over 70% in size
NPR2 antag = Natriuretic polypeptide receptor (hNpr2) antagonism - Subtype selectivity assay; shares compounds with NPR1 antag; HEK293 hNpr2 GloSensor cGMP luminescence, CNP-stimulated; Potency, µM (doses to about 57.6 µM), usual class: inhibitors; hit rate 67% among 1,400; AID 1347046, 2019; calls by dose curve; further: nearly all actives have a fitted effect of over 70% in size
Target sequence (P20594 whole entry, looked up): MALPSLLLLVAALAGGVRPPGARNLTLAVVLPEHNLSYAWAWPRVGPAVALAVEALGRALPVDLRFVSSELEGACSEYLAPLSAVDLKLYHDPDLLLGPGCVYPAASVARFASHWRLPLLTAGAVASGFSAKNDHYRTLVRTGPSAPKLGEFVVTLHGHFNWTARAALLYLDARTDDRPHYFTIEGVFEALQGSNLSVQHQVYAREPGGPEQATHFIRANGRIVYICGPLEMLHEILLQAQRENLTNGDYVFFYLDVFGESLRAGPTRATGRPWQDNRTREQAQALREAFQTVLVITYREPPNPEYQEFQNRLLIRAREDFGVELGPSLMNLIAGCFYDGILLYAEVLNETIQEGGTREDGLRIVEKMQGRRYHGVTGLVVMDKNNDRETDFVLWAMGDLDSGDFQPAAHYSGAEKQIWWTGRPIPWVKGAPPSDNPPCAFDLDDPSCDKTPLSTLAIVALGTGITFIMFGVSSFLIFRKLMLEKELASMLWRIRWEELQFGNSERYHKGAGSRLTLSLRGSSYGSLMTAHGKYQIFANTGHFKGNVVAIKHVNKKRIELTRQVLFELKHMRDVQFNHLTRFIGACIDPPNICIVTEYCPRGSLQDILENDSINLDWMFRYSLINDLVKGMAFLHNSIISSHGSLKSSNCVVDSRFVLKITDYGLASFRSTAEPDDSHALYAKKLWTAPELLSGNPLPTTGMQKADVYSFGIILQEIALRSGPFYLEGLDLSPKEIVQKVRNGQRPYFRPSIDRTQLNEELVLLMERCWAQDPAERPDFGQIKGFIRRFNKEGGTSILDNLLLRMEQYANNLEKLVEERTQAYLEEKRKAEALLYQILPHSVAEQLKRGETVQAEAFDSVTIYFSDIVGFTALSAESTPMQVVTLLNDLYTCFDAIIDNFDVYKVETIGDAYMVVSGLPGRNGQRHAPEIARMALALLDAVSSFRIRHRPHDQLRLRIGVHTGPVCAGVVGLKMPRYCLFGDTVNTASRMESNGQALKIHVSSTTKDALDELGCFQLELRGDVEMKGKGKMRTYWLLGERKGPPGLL
FLuc inh counter = Natriuretic polypeptide receptor (hNpr1) antagonism - Confirmation firefly luciferase (FLuc) inhibition counterscreen; Potency, µM (doses to about 57.6 µM), usual class: inhibitors; hit rate 0.7% among 1,400; purified FLuc enzyme, luminescence, Km substrate; shares compounds with NPR1 antag
GloSensor ctrl = Natriuretic polypeptide receptor (hNpr1) antagonism - Counterscreen GloSensor control cell line | HEK293 GloSensor cGMP, SNP-stimulated, luminescence | Potency, µM (titrated, usually from 57.6 µM), usual class: inhibitors | shares compounds with NPR1 antag | hit rate 69% among 1,400; calls by dose curve; further: nearly all actives have a fitted effect of over 70% in size
A number is an active result. Unless noted, the call rests on the fitted dose curve; in most records, active means well fitted curve in the direction sought with a large enough effect; inconclusive means small, poorly fitted or top-dose-only effect, or another doubt; inactive means no such curve, though single readings can be large; an effect the other way counts as inactive or inconclusive.

Screening COCCCNC(=O)c1ccc2c(c1)CC(=O)N2Cc1ccccc1 returned Luciferase inh inactive, GPT2 inhibitor inactive, NPR1 antag inactive, HEK293 tox inconclusive and NIH3T3 tox inconclusive.
Screening O=C(C[C@@H]1CCNC[C@@H]1Cc1cc(CSc2ccccc2)on1)NCc1ccc(F)cc1 returned Luciferase inh inactive, GPT2 inhibitor inconclusive, NPR1 antag inactive, HEK293 tox inconclusive and NIH3T3 tox inconclusive.
Screening CN(C)C(=O)N1C2CCC1CN(c1ccc(C(F)(F)F)cc1)C2 returned GPT2 inhibitor inactive, HEK293 tox inconclusive, NIH3T3 tox inconclusive, NPR1 antag cnf 24µM, NPR2 antag 19µM, FLuc inh counter inactive and GloSensor ctrl 15µM.
For CCOc1ccccc1C(=O)NC1CCN(c2cc(C(F)(F)F)nc(C)n2)CC1 the results were Luciferase inh inactive, GPT2 inhibitor inactive, NPR1 antag inconclusive, HEK293 tox inconclusive, NIH3T3 tox inconclusive, NPR1 antag cnf 24.3µM, NPR2 antag inconclusive, FLuc inh counter inactive and GloSensor ctrl 24.3µM.
Screening COc1ccc(C)cc1NC(=O)Cn1c(C)cc2nc3n(c(=O)c21)CCCCC3 returned Luciferase inh inactive, GPT2 inhibitor inactive, NPR1 antag inactive, HEK293 tox inactive and NIH3T3 tox inactive.
CCOc1ccc(-c2noc(-c3nc(C)no3)n2)cc1 was read as Luciferase inh inconclusive, GPT2 inhibitor inactive, NPR1 antag inactive, HEK293 tox inactive and NIH3T3 tox inactive.
Screening O=C(Cc1c[nH]c2ncc(-c3ccccc3C(F)(F)F)cc12)NCc1cccnc1 returned Luciferase inh inactive, GPT2 inhibitor inactive, NPR1 antag 7.9µM, HEK293 tox inconclusive, NIH3T3 tox inconclusive, NPR1 antag cnf 16µM, NPR2 antag 20µM, FLuc inh counter inactive and GloSensor ctrl 16µM.
`O=C([C@@H]1CNC[C@H](C(=O)N2CCN(c3ccncc3)CC2)C1)N1CCOCC1` gave Luciferase inh inactive, GPT2 inhibitor inactive, NPR1 antag inactive, HEK293 tox inactive and NIH3T3 tox inactive.
`CC(C)C(NC(=O)C1CCC1)C(=O)N1CCN(c2ccccn2)CC1` (centres undefined) gave Luciferase inh inactive, GPT2 inhibitor inactive, NPR1 antag inactive, HEK293 tox inactive and NIH3T3 tox inactive.
Screening O=C(NCc1ccc(Cl)cc1)C1CCN(c2cc(C(F)(F)F)ncn2)CC1 returned Luciferase inh inactive, GPT2 inhibitor inactive, NPR1 antag 11µM, HEK293 tox inconclusive, NIH3T3 tox inconclusive, NPR1 antag cnf 19µM, NPR2 antag 19µM, FLuc inh counter inactive and GloSensor ctrl 15µM.
For O=C(c1ccncc1)N1CC2CCC(C1)N2Cc1ccc(-c2ccccc2)cc1 the results were Luciferase inh inactive, GPT2 inhibitor inactive, NPR1 antag inconclusive, HEK293 tox inconclusive, NIH3T3 tox inconclusive, NPR1 antag cnf 4.3µM, NPR2 antag 5.4µM, FLuc inh counter inactive and GloSensor ctrl 4.8µM.
`COC(=O)[C@@H]1Cc2c[nH]c3cccc(c23)[C@H](CC(C)C)N1` gave Luciferase inh inactive, GPT2 inhibitor inactive, NPR1 antag inactive, HEK293 tox inconclusive and NIH3T3 tox inactive.
Screening CCc1nc2c(c(-c3ccc(OC)cc3)n1)CCN([S+](=O)([O-])c1ccccc1)CC2 returned GPT2 inhibitor inactive, HEK293 tox inactive and NIH3T3 tox inconclusive.
For Cc1ccc(C(=O)N[C@H]2CO[C@H]3[C@@H]2OC[C@@H]3n2nnnc2Oc2ccccc2)cc1 the results were Luciferase inh inactive, GPT2 inhibitor inactive, NPR1 antag 8.9µM, HEK293 tox inconclusive, NIH3T3 tox inconclusive, NPR1 antag cnf 11µM, NPR2 antag 16µM, FLuc inh counter inactive and GloSensor ctrl 9.9µM.
For COc1ccc2nc3n(c2c1)[C@@H](CNCc1ccc(S(C)(=O)=O)cc1)COC3 the results were Luciferase inh inactive, GPT2 inhibitor inactive, NPR1 antag inactive, HEK293 tox inactive and NIH3T3 tox inactive.
For COc1cccc([S+](=O)([O-])N2CCC3(CC(c4cccc(C(F)(F)F)c4)=NO3)C2)c1 (centres undefined) the results were GPT2 inhibitor inactive, HEK293 tox inactive and NIH3T3 tox inactive.
For COc1ccc(C(=O)Nc2ccc(-c3noc([C@@H]4CCCN4CC4CCCCC4)n3)cn2)cc1 the results were Luciferase inh inactive, GPT2 inhibitor inactive, NPR1 antag 10µM, HEK293 tox 44.7µM, NIH3T3 tox inconclusive, NPR1 antag cnf 6.85µM, NPR2 antag 12.2µM, FLuc inh counter inactive and GloSensor ctrl 12.2µM.
`N#Cc1cccc(-c2c(C(=O)NCC3CCCCC3)nc3sccn23)c1` gave GPT2 inhibitor inactive, HEK293 tox inactive and NIH3T3 tox inconclusive.
For COc1ccc2ccc(OCc3nc(C(=O)N(C)Cc4cc(C)no4)co3)cc2c1 the results were Luciferase inh inactive, GPT2 inhibitor inactive, NPR1 antag inconclusive, HEK293 tox inconclusive, NIH3T3 tox inconclusive, NPR1 antag cnf 31µM, NPR2 antag inconclusive, FLuc inh counter inactive and GloSensor ctrl inconclusive.
Screening CCCCOc1ccc(C(=O)N2CCC(Cc3nc(-c4cnccn4)no3)CC2)cc1 returned Luciferase inh inactive, GPT2 inhibitor inactive, NPR1 antag inconclusive, HEK293 tox inconclusive, NIH3T3 tox inconclusive, NPR1 antag cnf inconclusive, NPR2 antag inconclusive, FLuc inh counter inactive and GloSensor ctrl inconclusive.
CC1(c2noc(C3CCOCC3)n2)CCN(Cc2ccc(Cl)cc2F)CC1 was read as Luciferase inh inactive, GPT2 inhibitor inactive, NPR1 antag 12.6µM, HEK293 tox inconclusive, NIH3T3 tox inactive, NPR1 antag cnf 24.3µM, NPR2 antag 24.3µM, FLuc inh counter inactive and GloSensor ctrl 21.7µM.

From PubChem BioAssay
